Unmarked numbers belong to inactive results. Rule as the data show it: active = inhibition score above about 11; inactive = the rest.
Test: S. cerevisiae short- and long-term growth effects – BY4741, OD595, 24 h, dose response (AID 489042)
Details: flow cytometer event count, 7 d (AID 449753), stronger effect = higher value

Question: For `COc1ccc2cc(C3CC(c4ccco4)=NN3S(=O)(=O)c3ccccc3)c(Cl)nc2c1` (centres undefined), which inhibition score is on record?
Answer: Its inhibition score is 0.

Question: Which inhibition score does the source give for `Cc1cccc2nc3ccccc3nc12` here?
Answer: Its inhibition score is 0.

Question: With `C/C(=N\Nc1ncnc2sc(C)c(C)c12)c1ccccn1` as the molecule, how does the inhibition score read?
Answer: Its inhibition score is 10.

Question: Which inhibition score does the source give for `C=CCOn1c(=O)c(-c2cccs2)[n+]([O-])c2ccccc21` here?
Answer: Its inhibition score is 0.

Question: For `Cc1ccccc1NC(=O)c1cccc2nc3ccccc3nc12`, which inhibition score is on record?
Answer: Its inhibition score is 0.

Question: Which inhibition score does the source give for `NC(=O)CSc1nnc(-c2ccc([N+](=O)[O-])cc2)o1` here?
Answer: The inhibition score was 0.

Question: For `CCN(CC)C(=O)c1ccc2nc3ccccc3nc2c1`, which inhibition score is on record?
Answer: The inhibition score was 0.

Question: For `COc1ccc2c3c(cccc13)N(C)N=C2C`, which inhibition score is on record?
Answer: The inhibition score was 0.

Question: Which inhibition score does the source give for `CCCCCNC(=O)C(=O)C1C(=O)Nc2ccccc21` (centres undefined) here?
Answer: The inhibition score was 0.

Reference: PubChem BioAssay AID489042 (NMMLSC, 2010)
